Source: PubChem BioAssay (EPA / NIEHS)
Inconclusive results are not listed. The source made the active and inactive calls. Rule for the calls, unless noted: active = hit-call score of the fitted dose curve at least 0.9, where 1 is the maximum; inactive = score below 0.9.

Assays:
[1] = target: Glucocorticoid receptor (Homo sapiens) (UniProt P04150); experiment: ATG_GR_TRANS: Attagene TRANS-FACTORIAL HepG2 Assay for human Glucocorticoid Receptor (GR) (AID 2282978; active = hit-call score of the fitted dose curve at least 0.9, where 1 is the maximum;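 note: activators score as hits since higher reporter transcript over DMSO is fitted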); conditions: HepG2 Attagene TRANS GR reporter, mRNA transcription
Sequence of Glucocorticoid receptor (Homo sapiens) (P04150 whole entry, looked up, the tested form may be a part): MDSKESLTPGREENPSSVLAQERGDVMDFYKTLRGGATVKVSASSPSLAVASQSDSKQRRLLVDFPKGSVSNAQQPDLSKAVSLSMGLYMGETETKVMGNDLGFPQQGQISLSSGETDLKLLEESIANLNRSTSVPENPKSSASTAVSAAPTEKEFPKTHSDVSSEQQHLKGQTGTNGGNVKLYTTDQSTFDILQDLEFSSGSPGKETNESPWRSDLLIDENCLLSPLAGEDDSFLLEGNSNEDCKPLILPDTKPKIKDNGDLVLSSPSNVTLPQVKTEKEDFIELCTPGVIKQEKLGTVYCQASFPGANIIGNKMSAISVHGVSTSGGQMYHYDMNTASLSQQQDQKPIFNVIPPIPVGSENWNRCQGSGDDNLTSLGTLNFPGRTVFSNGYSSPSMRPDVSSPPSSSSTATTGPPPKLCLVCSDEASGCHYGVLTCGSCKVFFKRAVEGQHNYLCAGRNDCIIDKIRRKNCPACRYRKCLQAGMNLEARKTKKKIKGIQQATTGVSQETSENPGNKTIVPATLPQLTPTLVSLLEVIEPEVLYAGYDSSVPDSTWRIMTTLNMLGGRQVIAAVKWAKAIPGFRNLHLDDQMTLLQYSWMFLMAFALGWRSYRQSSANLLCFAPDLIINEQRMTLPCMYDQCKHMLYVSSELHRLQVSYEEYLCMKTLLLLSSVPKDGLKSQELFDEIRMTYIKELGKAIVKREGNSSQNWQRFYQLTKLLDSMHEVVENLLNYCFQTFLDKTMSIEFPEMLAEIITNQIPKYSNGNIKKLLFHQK
Method in brief: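 HepG2 transient transfection, multiple reporter units, GAL4-UAS under NR-GAL4 chimera control. 24 h treatment. Reporter mRNA by RT-PCR/CE fluorescence, DMSO as negative control.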

[2] = target: Oxysterols receptor LXR-alpha (Homo sapiens) (UniProt Q13133); experiment: ATG_LXRa_TRANS: Attagene TRANS-FACTORIAL HepG2 Assay for human Liver X Receptor alpha (LXRa) (AID 2282980; active = hit-call score of the fitted dose curve at least 0.9, where 1 is the maximum); conditions: HepG2 Attagene TRANS reporter, LXRa transactivation
Sequence of Oxysterols receptor LXR-alpha (Homo sapiens) (Q13133 whole entry, looked up, the tested form may be a part): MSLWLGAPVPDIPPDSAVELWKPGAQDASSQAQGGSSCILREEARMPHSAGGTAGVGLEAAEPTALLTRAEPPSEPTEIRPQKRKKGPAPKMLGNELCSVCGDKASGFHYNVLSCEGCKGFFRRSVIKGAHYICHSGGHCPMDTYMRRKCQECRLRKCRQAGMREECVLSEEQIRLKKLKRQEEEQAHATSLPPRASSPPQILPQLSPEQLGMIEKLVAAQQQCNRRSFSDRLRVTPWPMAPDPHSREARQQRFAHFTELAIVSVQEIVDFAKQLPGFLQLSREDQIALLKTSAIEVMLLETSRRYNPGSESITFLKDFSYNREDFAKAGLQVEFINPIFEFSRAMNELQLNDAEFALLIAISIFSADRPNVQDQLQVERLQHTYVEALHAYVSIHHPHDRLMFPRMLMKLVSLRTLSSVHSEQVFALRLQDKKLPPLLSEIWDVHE
Method in brief: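 HepG2 cells were transiently transfected with multiplexed reporter units driven by chimeric LXRa–GAL4 fusion proteins, then dosed for 24 h. Reporter mRNA was quantified by RT-PCR, fluorescent labelling and capillary electrophoresis; gain of signal fitted against DMSO baseline.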

[3] = target: Oxysterols receptor LXR-beta (Homo sapiens) (UniProt P55055); experiment: ATG_LXRb_TRANS: Attagene TRANS-FACTORIAL HepG2 Assay for human Liver X Receptor beta (LXRb) (AID 2282981; active = hit-call score of the fitted dose curve at least 0.9, where 1 is the maximum); conditions: HepG2 Attagene TRANS GAL4-LXRb reporter, mRNA
Sequence of Oxysterols receptor LXR-beta (Homo sapiens) (P55055 whole entry, looked up, the tested form may be a part): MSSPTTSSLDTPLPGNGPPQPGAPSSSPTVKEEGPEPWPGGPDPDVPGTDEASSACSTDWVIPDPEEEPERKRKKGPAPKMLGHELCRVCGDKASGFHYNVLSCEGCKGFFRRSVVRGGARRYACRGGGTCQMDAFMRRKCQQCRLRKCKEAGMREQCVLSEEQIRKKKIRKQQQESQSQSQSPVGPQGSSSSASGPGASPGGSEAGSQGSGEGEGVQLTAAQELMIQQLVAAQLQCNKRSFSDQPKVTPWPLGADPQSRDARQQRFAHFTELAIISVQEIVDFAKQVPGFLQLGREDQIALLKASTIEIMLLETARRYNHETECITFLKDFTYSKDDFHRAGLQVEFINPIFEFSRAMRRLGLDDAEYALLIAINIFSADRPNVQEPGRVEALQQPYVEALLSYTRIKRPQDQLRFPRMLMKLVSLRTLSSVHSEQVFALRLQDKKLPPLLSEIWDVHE
Method in brief: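 Multiplexed reporter assay, HepG2, 24 h dosing. Fluorescence of labelled RT-PCR products after capillary electrophoresis gives transcript level; positive fitting direction relative to DMSO.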

[4] = ATG_M_06_TRANS: Attagene TRANS-FACTORIAL HepG2 Assay for M06 Transcription Factor (Internal Marker) (AID 2282983; active = hit-call score of the fitted dose curve at least 0.9, where 1 is the maximum); conditions: HepG2 Attagene TRANS M06 internal marker reporter
Method in brief: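 In this multiplexed HepG2 system, compounds are incubated 24 h with cells carrying GAL4-UAS reporter units. Reporter RNA is amplified and resolved by capillary electrophoresis, and induction is scored against DMSO.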

[5] = target: Nuclear respiratory factor 1 (Homo sapiens) (UniProt Q16656); experiment: ATG_NRF1_CIS: Attagene CIS-FACTORIAL HepG2 Assay for human Nuclear Respiratory Factor 1 (NRF1) Orphan Gene (AID 2282987); conditions: HepG2 NRF1 cis-element reporter, Attagene multiplex; actives raise or lower the signal
Sequence of Nuclear respiratory factor 1 (Homo sapiens) (Q16656 whole entry, looked up): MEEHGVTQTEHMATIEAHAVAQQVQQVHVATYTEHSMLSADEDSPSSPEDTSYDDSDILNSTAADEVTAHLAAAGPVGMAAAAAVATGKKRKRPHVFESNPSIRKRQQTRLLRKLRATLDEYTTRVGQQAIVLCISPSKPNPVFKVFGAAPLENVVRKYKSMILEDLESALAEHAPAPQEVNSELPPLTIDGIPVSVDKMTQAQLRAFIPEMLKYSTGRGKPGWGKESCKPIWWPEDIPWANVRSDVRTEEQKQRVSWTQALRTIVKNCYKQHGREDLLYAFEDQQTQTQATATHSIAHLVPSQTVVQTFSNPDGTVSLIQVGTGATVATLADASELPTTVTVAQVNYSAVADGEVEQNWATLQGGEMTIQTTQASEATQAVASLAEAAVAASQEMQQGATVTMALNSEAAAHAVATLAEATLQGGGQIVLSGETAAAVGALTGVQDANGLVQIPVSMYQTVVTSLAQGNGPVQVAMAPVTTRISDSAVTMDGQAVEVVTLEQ
Method in brief: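 Endogenous factor activity was captured via cis-element-driven reporter transcripts in HepG2 cells. Following 24 h chemical treatment, transcripts were quantified by RT-PCR and capillary electrophoresis.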

[6] = ATG_NFI_CIS: Attagene CIS-FACTORIAL HepG2 Assay for human Nuclear Factor I (NFI) (AID 2282989); conditions: HepG2 cis-regulatory reporter, NFI response element transcription; actives raise or lower the signal
Method in brief: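 Reporter transcripts were measured by RT-PCR with fluorescent primer extension and capillary electrophoresis 24 h post-treatment. HepG2 cells carried transiently transfected cis-regulated reporter constructs reporting endogenous factor activity; gain or loss fitted against DMSO baseline.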

[7] = target: Myc proto-oncogene protein (Homo sapiens) (UniProt P01106); experiment: ATG_Myc_CIS: Attagene CIS-FACTORIAL HepG2 Assay for human Myelocytomatosis (Myc) Proto-Oncogene Transcription Factor (AID 2282990); conditions: HepG2, Attagene cis-reporter transcription factor activity; actives raise or lower the signal
Sequence of Myc proto-oncogene protein (Homo sapiens) (P01106 whole entry, looked up, the tested form may be a part): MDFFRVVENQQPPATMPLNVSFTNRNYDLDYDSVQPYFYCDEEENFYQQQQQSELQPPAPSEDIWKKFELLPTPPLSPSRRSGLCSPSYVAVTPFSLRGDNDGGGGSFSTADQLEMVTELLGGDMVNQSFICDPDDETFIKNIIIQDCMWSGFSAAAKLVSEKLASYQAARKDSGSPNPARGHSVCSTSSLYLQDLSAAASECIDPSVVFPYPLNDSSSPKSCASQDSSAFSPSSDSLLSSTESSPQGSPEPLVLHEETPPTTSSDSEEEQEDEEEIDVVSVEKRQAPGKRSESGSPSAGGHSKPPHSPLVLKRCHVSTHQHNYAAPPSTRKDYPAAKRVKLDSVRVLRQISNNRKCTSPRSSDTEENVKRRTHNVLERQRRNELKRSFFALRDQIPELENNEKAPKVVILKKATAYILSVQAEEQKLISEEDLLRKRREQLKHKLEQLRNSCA
Method in brief: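 Read-out: fluorescent reporter mRNA fragments resolved by capillary electrophoresis after RT-PCR. Human HepG2 liver cells carried transfected cis-element reporter units and were dosed for 24 h. Gain or loss of signal fitted relative to DMSO baseline.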

[8] = ATG_NRF2_ARE_CIS: Attagene CIS-FACTORIAL HepG2 Assay for human Nuclear Factor Erythroid 2 Related Factor 2 (NFR2) response to Antioxidant Response Elements (ARE) (AID 2282992); conditions: HepG2 Attagene ARE/NRF2 reporter, transcription factor activity; actives raise or lower the signal;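 for AC50: reporter mRNA level measured by RT-PCR and capillary electrophoresis fluorescence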
Method in brief: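 Endogenous transcription factor activity in human liver HepG2 cells is tracked via a cis-element-driven reporter within a multiplexed set. mRNA induction is read by RT-PCR and capillary electrophoresis after 24 h, with DMSO as baseline.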

[9] = ATG_Oct_MLP_CIS: Attagene CIS-FACTORIAL HepG2 Assay for human Octamer-Binding Transcription Factor (Oct) (AID 2282993); conditions: HepG2 Attagene cis-factorial Oct reporter, mRNA; actives raise or lower the signal
Method in brief: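 Readout is reporter transcript level from RT-PCR with fluorescent primer extension and capillary electrophoresis, fitted in both directions against DMSO. Transfected HepG2 reporter units report endogenous factor activity after 24 h dosing.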

[10] = target: Cellular tumor antigen p53 (Homo sapiens) (UniProt P04637); experiment: ATG_p53_CIS: Attagene CIS-FACTORIAL HepG2 Assay for human p53 Transcription Factor (AID 2282994); conditions: HepG2 p53 cis-element reporter, Attagene mRNA; actives raise or lower the signal
Sequence of Cellular tumor antigen p53 (Homo sapiens) (P04637 whole entry, looked up, the tested form may be a part): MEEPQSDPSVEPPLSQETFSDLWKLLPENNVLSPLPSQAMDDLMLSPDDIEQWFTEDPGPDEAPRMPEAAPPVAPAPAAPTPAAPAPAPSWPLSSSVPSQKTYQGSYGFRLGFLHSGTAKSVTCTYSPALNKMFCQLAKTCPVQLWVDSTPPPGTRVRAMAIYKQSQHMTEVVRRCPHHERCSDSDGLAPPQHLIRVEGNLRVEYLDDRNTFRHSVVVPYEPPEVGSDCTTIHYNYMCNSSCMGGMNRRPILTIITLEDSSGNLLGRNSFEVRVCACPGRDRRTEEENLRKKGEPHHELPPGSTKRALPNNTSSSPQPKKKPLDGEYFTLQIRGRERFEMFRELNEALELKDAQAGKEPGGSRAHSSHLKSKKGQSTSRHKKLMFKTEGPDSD
Method in brief: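 Steps: transfect HepG2 with multiplexed cis reporter constructs; dose chemicals 24 h; extract RNA, reverse-transcribe, PCR-amplify reporter sequences; FAM-label, HpaI-digest, resolve fragments by CE. Activity fitted both directions relative to DMSO.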

[11] = BSK_3C_TissueFactor: BioMAP Diversity Plus: 3C Assay for Tissue Factor Biomarker Activity (AID 2282997); conditions: BioMAP 3C HUVEC, tissue factor biomarker readout; actives raise or lower the signal
Method in brief: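 Readout: Tissue Factor ELISA. Cells: human primary umbilical vein endothelium. Time: 24 h after dosing. Analysis: bidirectional fit, DMSO baseline.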

[12] = BSK_3C_uPAR: BioMAP Diversity Plus: 3C Assay for Urokinase-type plasminogen activator receptor (uPAR) Biomarker Activity (AID 2282998); conditions: BioMAP 3C HUVEC, uPAR biomarker ELISA; actives raise or lower the signal
Method in brief: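 Cell-surface uPAR on HUVEC (3C system) read by ELISA at 24 h post-treatment, with DMSO as baseline and fitting in both directions. Parallel cultures stained with SRB to flag overt cytotoxicity.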

[13] = BSK_3C_VCAM1: BioMAP Diversity Plus: 3C Assay for Vascular cell adhesion molecule 1 (VCAM1) Biomarker Activity (AID 2282999); conditions: BioMAP 3C HUVEC, VCAM1 ELISA, cytokine-stimulated; actives raise or lower the signal
Method in brief: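 HUVEC primary cells, 24 h compound exposure; VCAM-1 by ELISA; gain/loss of signal fitted bidirectionally vs DMSO baseline.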

[14] = BSK_4H_Eotaxin3: BioMAP Diversity Plus: 4H Assay for Eotaxin 3 Biomarker Activity (AID 2283000); conditions: primary human endothelial cells (HUVEC); actives raise or lower the signal;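 for outcome: CCL26 protein level quantified by ELISA in parallel with SRB cytotoxicity check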
Method in brief: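 HUVEC, 24 h post-dose, ELISA for Eotaxin-3/CCL26. Gain or loss of signal fitted bidirectionally vs DMSO baseline.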

[15] = target: Nuclear receptor subfamily 4 group A member 2 (Homo sapiens) (UniProt P43354); experiment: ATG_NURR1_TRANS: Attagene TRANS-FACTORIAL HepG2 Assay for human Nuclear Receptor Related Protein 1 (NURR1) (AID 2282985; active = hit-call score of the fitted dose curve at least 0.9, where 1 is the maximum); conditions: HepG2 Attagene TRANS reporter, mRNA readout
Sequence of Nuclear receptor subfamily 4 group A member 2 (Homo sapiens) (P43354 whole entry, looked up): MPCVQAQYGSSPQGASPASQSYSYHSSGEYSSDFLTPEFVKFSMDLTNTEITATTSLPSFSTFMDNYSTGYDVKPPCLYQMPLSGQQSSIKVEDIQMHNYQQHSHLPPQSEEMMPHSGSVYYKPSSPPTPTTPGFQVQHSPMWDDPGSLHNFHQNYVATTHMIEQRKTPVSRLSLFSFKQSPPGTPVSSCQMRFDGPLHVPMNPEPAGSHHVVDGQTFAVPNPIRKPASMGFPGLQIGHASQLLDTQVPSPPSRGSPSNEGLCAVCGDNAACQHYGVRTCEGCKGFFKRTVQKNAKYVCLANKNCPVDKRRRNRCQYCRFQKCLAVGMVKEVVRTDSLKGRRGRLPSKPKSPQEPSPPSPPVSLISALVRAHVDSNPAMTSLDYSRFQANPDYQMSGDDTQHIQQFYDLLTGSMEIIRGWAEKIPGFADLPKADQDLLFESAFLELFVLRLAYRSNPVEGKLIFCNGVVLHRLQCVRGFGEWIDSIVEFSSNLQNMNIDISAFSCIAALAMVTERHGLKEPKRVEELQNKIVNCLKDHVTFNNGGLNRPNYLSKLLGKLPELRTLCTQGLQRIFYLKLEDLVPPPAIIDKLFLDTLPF
Method in brief: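 Endpoint: reporter mRNA increase relative to DMSO. HepG2 cells transfected with reporter units, treated 24 h; RNA processed by RT-PCR, labelling, HpaI digestion and capillary electrophoresis.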

[16] = target: Transcriptional activator Myb (Homo sapiens) (UniProt P10242); experiment: ATG_Myb_CIS: Attagene CIS-FACTORIAL HepG2 Assay for human Myeloblastosis (Myb) Proto-Oncogene Transcription Factor (AID 2282986); conditions: HepG2 Attagene CIS-FACTORIAL Myb reporter transcription; actives raise or lower the signal
Sequence of Transcriptional activator Myb (Homo sapiens) (P10242 whole entry, looked up): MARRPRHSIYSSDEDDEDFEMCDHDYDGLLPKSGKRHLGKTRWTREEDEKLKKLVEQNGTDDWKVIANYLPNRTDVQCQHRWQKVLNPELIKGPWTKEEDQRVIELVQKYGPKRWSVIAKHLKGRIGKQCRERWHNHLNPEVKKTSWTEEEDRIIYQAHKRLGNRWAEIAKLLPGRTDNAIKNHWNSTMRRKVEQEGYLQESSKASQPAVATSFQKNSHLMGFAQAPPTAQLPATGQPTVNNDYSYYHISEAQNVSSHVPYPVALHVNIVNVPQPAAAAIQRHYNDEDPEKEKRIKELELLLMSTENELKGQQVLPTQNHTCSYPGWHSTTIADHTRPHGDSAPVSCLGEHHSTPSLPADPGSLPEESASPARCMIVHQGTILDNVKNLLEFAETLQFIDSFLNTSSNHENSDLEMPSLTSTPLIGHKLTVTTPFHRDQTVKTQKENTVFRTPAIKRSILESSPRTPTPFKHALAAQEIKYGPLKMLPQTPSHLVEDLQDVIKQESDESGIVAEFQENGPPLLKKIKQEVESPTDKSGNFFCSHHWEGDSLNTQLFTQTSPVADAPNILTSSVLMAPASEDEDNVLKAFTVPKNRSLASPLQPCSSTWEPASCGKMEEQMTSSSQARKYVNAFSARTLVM
Method in brief: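 Multiplexed cis-reporter system in HepG2: transient transfection, 24 h treatment, mRNA readout by RT-PCR and capillary electrophoresis. Both increases and decreases are scored versus DMSO negative control.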

[17] = ATG_NF_kB_CIS: Attagene CIS-FACTORIAL HepG2 Assay for human Nuclear Factor Kappa B (NF-kB) (AID 2282991); conditions: HepG2 Attagene cis-factorial NF-kB reporter mRNA; actives raise or lower the signal
Method in brief: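 After 24 h compound incubation, transfected HepG2 cells yield total RNA; reporter cDNA is PCR-amplified, end-labelled with 6-FAM, HpaI-digested and analysed on a genetic analyser. Endogenous factor activity, DMSO-referenced bidirectional fit.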

[18] = ATG_M_32_TRANS: Attagene TRANS-FACTORIAL HepG2 Assay for M32 Transcription Factor (Internal Marker) (AID 2282984; active = hit-call score of the fitted dose curve at least 0.9, where 1 is the maximum;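 note: transcript level of a background control reporter unit measured by RT-PCR and capillary electrophoresis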); conditions: HepG2 Attagene TRANS M32 internal marker reporter
Method in brief: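 Internal-marker readout from a multiplexed transcription reporter panel. HepG2 cells were transfected with GAL4-UAS reporter units, treated 24 hours, and reporter transcript levels determined by fluorescence after RT-PCR and capillary separation.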

[19] = target: Hepatocyte nuclear factor 4-alpha (Homo sapiens) (UniProt P41235); experiment: ATG_HNF4a_TRANS: Attagene TRANS-FACTORIAL HepG2 Assay for human Hepatocyte Nuclear Factor 4 alpha (HNF4a) (AID 2282982; active = hit-call score of the fitted dose curve at least 0.9, where 1 is the maximum); conditions: HepG2 HNF4a transactivation reporter, mRNA readout
Sequence of Hepatocyte nuclear factor 4-alpha (Homo sapiens) (P41235 whole entry, looked up, the tested form may be a part): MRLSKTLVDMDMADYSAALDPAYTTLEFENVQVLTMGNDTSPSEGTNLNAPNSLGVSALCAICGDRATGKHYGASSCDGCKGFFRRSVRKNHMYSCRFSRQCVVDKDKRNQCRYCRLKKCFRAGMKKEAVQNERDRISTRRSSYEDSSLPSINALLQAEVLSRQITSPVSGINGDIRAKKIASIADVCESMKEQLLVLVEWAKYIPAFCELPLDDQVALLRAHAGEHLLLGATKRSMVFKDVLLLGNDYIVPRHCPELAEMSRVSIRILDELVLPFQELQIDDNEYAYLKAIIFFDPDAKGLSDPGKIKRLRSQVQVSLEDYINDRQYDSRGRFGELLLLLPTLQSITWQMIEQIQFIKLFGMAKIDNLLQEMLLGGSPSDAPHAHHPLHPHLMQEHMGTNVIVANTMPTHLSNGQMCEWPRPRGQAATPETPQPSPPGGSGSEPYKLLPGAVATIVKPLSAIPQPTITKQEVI
Method in brief: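 Endpoint reflects transcriptional activation of a GAL4-UAS reporter by an HNF4a-GAL4 chimera in transfected HepG2 cells, 24 h post-dosing. Fluorescence from RT-PCR products separated by capillary electrophoresis; DMSO baseline.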

[20] = target: Bile acid receptor (Homo sapiens) (UniProt Q96RI1); experiment: ATG_FXR_TRANS: Attagene TRANS-FACTORIAL HepG2 Assay for Farnesoid X Receptor (FXR) (AID 2282979; active = hit-call score of the fitted dose curve at least 0.9, where 1 is the maximum;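 note: hits raise reporter mRNA above DMSO so AC50 marks FXR activation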); conditions: HepG2 Attagene TRANS FXR-GAL4 reporter transcription
Method in brief: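 HepG2 cells transiently transfected with reporter constructs in which a chimeric FXR-GAL4 protein drives a GAL4-UAS reporter; 24 h compound exposure. Reporter mRNA measured by RT-PCR, FAM labelling, HpaI digestion and capillary electrophoresis; gain-of-signal versus DMSO.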

## OC[C@H]1O[C@H](O[C@]2(CCl)O[C@H](CCl)[C@@H](O)[C@@H]2O)[C@H](O)[C@@H](O)[C@H]1Cl
[1]
  outcome: inactive
[2]
  outcome: inactive
[3]
  outcome: inactive
[4]
  outcome: inactive
[5]
  outcome: inactive
[6]
  outcome: inactive
[7]
  outcome: inactive
[8]
  outcome: inactive
[9]
  outcome: inactive
[10]
  outcome: inactive
[11]
  outcome: inactive
[12]
  outcome: inactive
[13]
  outcome: inactive
[14]
  outcome: inactive

## C[Si](O[Si](C)(C)C)O[Si](C)(C)C
[1]
  outcome: inactive
[2]
  outcome: inactive
[3]
  outcome: inactive
[15]
  outcome: inactive
[16]
  outcome: inactive
[5]
  outcome: inactive
[6]
  outcome: inactive
[7]
  outcome: inactive
[17]
  outcome: inactive
[8]
  outcome: inactive
[9]
  outcome: inactive
[10]
  outcome: inactive

## C=C(C)C(=O)OCCOC(=O)CC(C)=O
[1]
  outcome: inactive
[2]
  outcome: inactive
[3]
  outcome: inactive
[18]
  outcome: inactive
[16]
  outcome: inactive
[5]
  outcome: inactive
[6]
  outcome: inactive
[7]
  outcome: inactive
[17]
  outcome: inactive
[8]
  outcome: inactive
[9]
  outcome: inactive
[10]
  outcome: inactive

## COCCCOc1ccnc(CS(=O)c2nc3ccccc3[nH]2)c1C (configuration not stated)
[1]
  outcome: inactive
[2]
  AC50: 23.2 µM (active)
[3]
  AC50: 27.9 µM (active)
[4]
  outcome: inactive
[18]
  outcome: inactive
[15]
  outcome: inactive
[16]
  outcome: inactive
[5]
  outcome: inactive
[6]
  outcome: inactive
[7]
  outcome: inactive
[17]
  outcome: inactive
[8]
  AC50: 36.4 µM (active)
[9]
  outcome: inactive
[10]
  outcome: inactive

## COC(=O)OC
[1]
  outcome: inactive
[2]
  outcome: inactive
[3]
  outcome: inactive
[4]
  outcome: inactive
[18]
  outcome: inactive
[16]
  outcome: inactive
[5]
  outcome: inactive
[6]
  outcome: inactive
[7]
  outcome: inactive
[8]
  outcome: inactive
[9]
  outcome: inactive
[10]
  outcome: inactive

## CC(C)(COC(=O)c1ccccc1)COC(=O)c1ccccc1
[1]
  outcome: inactive
[2]
  outcome: inactive
[3]
  outcome: inactive
[19]
  outcome: inactive
[4]
  outcome: inactive
[18]
  outcome: inactive
[15]
  outcome: inactive
[16]
  outcome: inactive
[5]
  outcome: inactive
[6]
  outcome: inactive
[7]
  outcome: inactive
[8]
  outcome: inactive
[9]
  outcome: inactive
[11]
  AC50: 11.4 µM (active)
[12]
  AC50: 34 µM (active)
[13]
  outcome: inactive
[14]
  AC50: 29.5 µM (active)

## CNC(=O)Oc1ccc2c(c1)[C@]1(C)CCN(C)[C@@H]1N2C
[1]
  outcome: inactive
[20]
  outcome: inactive
[18]
  outcome: inactive
[15]
  outcome: inactive
[16]
  outcome: inactive
[5]
  outcome: inactive
[7]
  outcome: inactive
[17]
  outcome: inactive
[8]
  AC50: 100 µM (active)
[9]
  outcome: inactive
[10]
  outcome: inactive

## O=C(O)c1cccc(C(F)(F)F)c1
[1]
  outcome: inactive
[2]
  outcome: inactive
[3]
  outcome: inactive
[19]
  outcome: inactive
[4]
  outcome: inactive
[18]
  outcome: inactive
[5]
  outcome: inactive
[6]
  outcome: inactive
[7]
  outcome: inactive
[8]
  outcome: inactive
[9]
  outcome: inactive
[10]
  outcome: inactive

## CN(C)c1ccc(O)c2c1C[C@H]1C[C@H]3[C@H](N(C)C)C(=O)C(C(N)=O)=C(O)[C@@]3(O)C(=O)C1=C2O
[1]
  outcome: inactive
[3]
  outcome: inactive
[15]
  outcome: inactive
[16]
  outcome: inactive
[5]
  outcome: inactive
[6]
  outcome: inactive
[7]
  outcome: inactive
[17]
  outcome: inactive
[8]
  outcome: inactive
[9]
  outcome: inactive

## [Ca+2]
[1]
  outcome: inactive
[3]
  outcome: inactive
[19]
  outcome: inactive
[4]
  outcome: inactive
[15]
  outcome: inactive
[16]
  outcome: inactive
[5]
  outcome: inactive
[6]
  outcome: inactive
[7]
  outcome: inactive
[17]
  outcome: inactive
[8]
  outcome: inactive
[9]
  outcome: inactive

## O=C(O)CCSCCC(=O)O
[1]
  outcome: inactive
[3]
  outcome: inactive
[19]
  outcome: inactive
[18]
  outcome: inactive
[16]
  outcome: inactive
[5]
  outcome: inactive
[6]
  outcome: inactive
[7]
  outcome: inactive
[8]
  outcome: inactive
[9]
  outcome: inactive
[10]
  outcome: inactive
